Source: PubChem BioAssay
Values joined by “and” are separate entries in the source; they are usually repeats but may differ in a detail not shown here. Equal entries are not always repeated.

Columns and labels:
[1] = tested on: Botulinum neurotoxin type F light chain protease (Clostridium botulinum); experiment: Clostridium botulinum type F light chain protease inhibitors, microsphere substrate cleavage, validation (AID 588459); conditions: multiplex microsphere protease substrate cleavage assay, flow cytometry; at 10 µM; active compounds read high
[2] = biological target: Botulinum neurotoxin type A (Clostridium botulinum) (UniProt P0DPI0); experiment: BoNT/A light chain protease inhibitors, biochemical, multiplex microsphere flow cytometry, validation set (AID 588460); conditions: at 10 µM, active compounds read high
[3] = biological target: Lethal factor (Bacillus anthracis) (UniProt P15917); experiment: Bacillus anthracis lethal factor inhibition, microsphere flow cytometry protease assay, validation at 10 µM (AID 588461); conditions: multiplex microsphere protease cleavage assay, active compounds read high

Measured: inhibition

Botulinum neurotoxin type A (Clostridium botulinum), sequence (P0DPI0 whole entry, looked up): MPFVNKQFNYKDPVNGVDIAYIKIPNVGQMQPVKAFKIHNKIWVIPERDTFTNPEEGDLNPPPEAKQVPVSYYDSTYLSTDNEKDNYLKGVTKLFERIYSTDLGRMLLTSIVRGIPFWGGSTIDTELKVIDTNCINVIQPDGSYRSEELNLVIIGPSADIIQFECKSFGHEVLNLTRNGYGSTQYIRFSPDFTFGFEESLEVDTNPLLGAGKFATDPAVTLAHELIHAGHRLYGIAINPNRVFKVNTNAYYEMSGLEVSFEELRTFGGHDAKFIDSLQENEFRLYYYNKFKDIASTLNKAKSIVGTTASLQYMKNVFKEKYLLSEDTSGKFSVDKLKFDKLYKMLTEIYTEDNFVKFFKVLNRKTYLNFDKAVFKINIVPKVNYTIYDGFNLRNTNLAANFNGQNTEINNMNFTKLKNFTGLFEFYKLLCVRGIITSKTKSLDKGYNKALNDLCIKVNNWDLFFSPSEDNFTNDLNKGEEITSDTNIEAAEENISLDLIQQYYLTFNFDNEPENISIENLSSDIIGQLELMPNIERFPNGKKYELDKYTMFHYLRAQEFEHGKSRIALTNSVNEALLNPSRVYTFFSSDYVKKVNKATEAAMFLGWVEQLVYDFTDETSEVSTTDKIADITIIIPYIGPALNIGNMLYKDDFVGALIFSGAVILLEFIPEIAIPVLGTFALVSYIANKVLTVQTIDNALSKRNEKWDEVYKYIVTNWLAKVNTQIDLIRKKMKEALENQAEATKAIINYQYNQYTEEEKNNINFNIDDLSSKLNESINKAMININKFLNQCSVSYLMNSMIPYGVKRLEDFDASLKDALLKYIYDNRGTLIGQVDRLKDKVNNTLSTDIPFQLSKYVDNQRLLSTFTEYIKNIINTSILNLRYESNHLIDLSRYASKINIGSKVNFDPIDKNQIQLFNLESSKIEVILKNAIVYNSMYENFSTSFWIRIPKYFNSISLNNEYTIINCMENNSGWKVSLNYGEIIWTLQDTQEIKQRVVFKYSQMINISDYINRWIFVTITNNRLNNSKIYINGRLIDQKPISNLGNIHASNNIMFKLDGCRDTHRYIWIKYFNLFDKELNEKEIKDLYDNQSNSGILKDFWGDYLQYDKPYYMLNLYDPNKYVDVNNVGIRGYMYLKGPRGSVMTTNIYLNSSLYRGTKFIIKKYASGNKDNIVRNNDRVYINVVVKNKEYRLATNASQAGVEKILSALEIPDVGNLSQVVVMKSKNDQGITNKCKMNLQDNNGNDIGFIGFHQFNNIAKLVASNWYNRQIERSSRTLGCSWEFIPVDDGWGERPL
Lethal factor (Bacillus anthracis), sequence (P15917 whole entry, looked up): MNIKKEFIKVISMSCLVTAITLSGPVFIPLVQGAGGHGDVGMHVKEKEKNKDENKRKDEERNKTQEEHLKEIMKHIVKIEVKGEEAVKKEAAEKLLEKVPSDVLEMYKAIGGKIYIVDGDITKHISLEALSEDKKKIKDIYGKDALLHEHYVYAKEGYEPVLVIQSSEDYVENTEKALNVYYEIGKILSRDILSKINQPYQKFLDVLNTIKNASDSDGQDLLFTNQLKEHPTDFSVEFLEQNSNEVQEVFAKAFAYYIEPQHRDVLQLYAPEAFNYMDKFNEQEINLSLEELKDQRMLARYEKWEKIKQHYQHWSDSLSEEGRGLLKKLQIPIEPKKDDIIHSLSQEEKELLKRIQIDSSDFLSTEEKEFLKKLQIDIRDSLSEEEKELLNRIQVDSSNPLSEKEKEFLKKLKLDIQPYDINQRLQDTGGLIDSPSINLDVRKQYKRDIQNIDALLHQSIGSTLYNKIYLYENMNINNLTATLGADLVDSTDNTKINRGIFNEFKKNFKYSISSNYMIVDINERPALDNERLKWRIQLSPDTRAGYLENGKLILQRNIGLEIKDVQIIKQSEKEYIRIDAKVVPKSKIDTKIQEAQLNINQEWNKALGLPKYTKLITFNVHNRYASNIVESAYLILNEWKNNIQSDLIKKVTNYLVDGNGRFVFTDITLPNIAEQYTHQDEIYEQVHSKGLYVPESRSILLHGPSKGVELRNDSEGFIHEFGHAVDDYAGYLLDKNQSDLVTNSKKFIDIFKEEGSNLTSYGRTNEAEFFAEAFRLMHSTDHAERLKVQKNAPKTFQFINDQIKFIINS

CC(C)C1Cc2[nH]c(=O)c(C(=O)O)cc2CO1 (configuration not stated)
inactive: [1] 2.3% | [2] -0.9% | [3] -1.4%

CCCCC[C@H](O)/C=C/[C@@H]1[C@@H](C/C=C\CCCC(=O)OC)[C@@H](O)C[C@H]1O
inactive: [1] -3.3% | [2] -1% | [3] -1.1%

O=C(O)CCCNc1ccc(S(=O)(=O)Nc2ccccc2C(=O)O)cc1C(=O)O
inactive: [1] 1.6% | [2] 1.7% | [3] 10%

CCN(CC)C(=S)SSC(=S)N(CC)CC
inactive: [1] -3.2% | [2] -3.2% | [3] -10.6%

Cc1ccc(OCCSc2ncccn2)c(C)c1
inactive: [1] 3.4% | [2] 0.6% | [3] 1.7%

CC(C)CCc1noc(CN2CCC(CCN3CCCC3=O)CC2)n1
inactive: [1] 1% | [2] 0.2% | [3] 3.1%

O=c1[nH]c(=O)n([C@H]2C[C@H](O)[C@@H](CO)O2)cc1F
inactive: [1] 1.7% | [2] 1.3% | [3] 1.1%

C#CCN1C(=O)C(O)(c2c(C)[nH]c3ccccc23)c2ccccc21 (configuration not stated)
inactive: [1] 0.4% | [2] 0.5% | [3] -3.2%

O=C(CCCn1c(=O)oc2ccccc21)N1CCN(c2ccc(F)cc2)CC1
inactive: [1] 1.1% | [2] 0.2% | [3] -4.7%

CN(Cc1ccccc1)CC(O)COc1ccc(CNCc2cccnc2)cc1 (configuration not stated)
inactive: [1] -3.8% | [2] 0.2% | [3] -5.3%

Cc1ccc2c(CC(=O)O)coc2c1
inactive: [1] -2.9% | [2] -1.3% | [3] -1.1%

CC1(C)C(C=C(Cl)Cl)C1C(=O)N1CCN(Cc2ccccc2)CC1 (configuration not stated)
inactive: [1] -0.6% | [2] 0.8% | [3] -5.5%

O=C1[C@@H]2[C@H](Cc3ccc(O)cc3)N[C@]3(C(=O)Nc4ccccc43)[C@@H]2C(=O)N1c1ccc(F)cc1
inactive: [1] 1.3% | [2] 1.7% | [3] -2.6%

Cc1ccc(C2CC(=O)C(C=NCCN3CCN(C(=S)Nc4ccccc4)CC3)=C(O)C2)cc1 (configuration not stated)
inactive: [1] -0.8% | [2] 0.1% | [3] 5.4%

O=C(NC(=S)Nc1ccc(N2CCN(C(=O)c3ccccc3)CC2)cc1)c1cccs1
inactive: [1] -8.9% | [2] -3.2% | [3] -10.5%

O=C(COc1cc(O)c2c(=O)c3ccccc3oc2c1)OCc1ccccc1
inactive: [1] 1.4% | [2] 0.2% | [3] 1.6%

Cc1nnc(NS(=O)(=O)c2ccc(N)cc2)s1
inactive: [1] 2.8% | [2] -1.1% | [3] -2.8%

COc1ccc2[nH]c3c(c2c1)CCn1c-3nc2ccccc2c1=O
inactive: [1] 7% | [2] 2.2% | [3] 4.4%

Cc1ccc2[nH]c3c(=O)n(CCCN4CCN(C)CC4)cnc3c2c1
inactive: [1] 7.8% | [2] -1% | [3] -2.5%

COc1ccc(Cc2noc(CN(C)CCN3CCc4ccccc4C3)n2)cc1OC
inactive: [1] -1.9% | [2] -0.3% | [3] -7.4%

COc1ccc(C2C3CCCCC3(O)CCN2C(=O)c2cccs2)cc1 (configuration not stated)
inactive: [1] 2.8% | [2] 2.1% | [3] 5.5%

NC12CC3CC(C1)CC(O)(C3)C2
inactive: [1] 4.4% | [2] -0.4% | [3] -0.7%

CN(C)CCCN1c2ccccc2Sc2ccc(Cl)cc21
inactive: [1] -3.6% and 2.8% | [2] 0.6% | [3] -0.5% and 0.1%

COc1ccc(C2C(=O)c3ccccc3C2=O)cc1
inactive: [1] 0.5% | [2] -0.4% | [3] -3.8%

CC12CC(c3ccccc3O1)C(C(=O)N1CCOCC1)C(=O)N2 (configuration not stated)
inactive: [1] 2.8% | [2] 0% | [3] -4.8%

O=C(CN1C(=O)c2ccccc2S1(=O)=O)Nc1ccccc1
inactive: [1] 2.3% | [2] 0.2% | [3] -4.6%

CC(=O)Nc1ccc(CN2CCN(C3CCCCC3)C(CCO)C2)cc1 (configuration not stated)
inactive: [1] -0.2% | [2] -1.1% | [3] -3.7%

COc1ccc2[nH]c(C)c(CN3CCC(C)CC3)c(=O)c2c1
inactive: [1] -0.8% | [2] 0.1% | [3] -5.9%

COc1cc(-c2cccs2)cc(=O)c2c(C)oc(C)c12
inactive: [1] 1.4% | [2] 2.1% | [3] -4%
